Among all 370,000 compounds or so, about 150 (0.041%) were called active. Where a call stands in place of a potency, no number is given. About 14% were inconclusive and are not listed. Calls follow the shape of the dose curve; as a rule, active = well fitted inhibition curve with a large enough effect; inconclusive = small, poorly fitted or top-dose-only effect; inactive = flat fitted curve, though single readings scatter. The full list was thinned out, with actives kept by preference.
molecular target: Beta-lactamase (Escherichia coli (strain K12)) (UniProt P00811); test: qHTS Inhibitors of AmpC Beta-Lactamase (assay with detergent); conditions: AmpC hydrolysis of nitrocefin, absorbance 480 nm, 0.01% Triton; series mostly up to 114 µM; also: nearly all actives have a fitted effect of over 25% in size
Sequence (P00811 whole entry, looked up): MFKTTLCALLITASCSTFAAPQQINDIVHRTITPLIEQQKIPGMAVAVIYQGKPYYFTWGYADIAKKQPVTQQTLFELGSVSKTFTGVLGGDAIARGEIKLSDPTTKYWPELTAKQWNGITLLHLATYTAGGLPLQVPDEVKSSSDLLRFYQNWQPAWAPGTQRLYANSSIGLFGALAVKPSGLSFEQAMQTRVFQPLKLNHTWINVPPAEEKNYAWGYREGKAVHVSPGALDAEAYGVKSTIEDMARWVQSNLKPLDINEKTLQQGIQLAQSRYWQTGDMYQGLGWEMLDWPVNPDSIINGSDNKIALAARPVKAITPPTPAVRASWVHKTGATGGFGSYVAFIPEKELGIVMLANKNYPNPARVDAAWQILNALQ
Experimental: NIH Molecular Libraries Probe Production Network [MLPCN] NIH Chemical Genomics Center [NCGC] Assay Provider: Professor Brian Shoichet, UCSF Assay Overview: This aggregation profiling approach exploits the sensitivity of aggregate formation to detergent. Inhibition of b-lactamase is measured in the presence and absence of 0.01% Triton X-100. This particular assay had the prescence of 0.01% Triton X-100. See Pubchem assay "Promiscuous and Specific Inhibitors of AmpC Beta-Lactamase (assay without detergent)" for related screen. Compounds that inhibit only in the absence of detergent are considered likely promiscuous aggregators. A screen of 1,030 compounds was performed in Brian Shoichet's lab in 96-well format. AmpC activity was measured by following the absorbance at 480 nm. Nitrocefin is a chromogenic substrate: while nitrocefin is yellow (lmax 390 nm), the product of its hydrolysis is red (lmax 486 nm, 17,000 M-1). AmpC beta lactamase was provided by Shoichet Lab, UCSF.
Buffer: 20 mM phosphate buffer, pH 7.0 Triton X-100: No Detergent screen: 0.0001%, Detergent screen: 0.01%. Reagents/Controls: Buffer in columns 3 and 4 as negative control (no enzyme). 5.3 nM AmpC in columns 1, 2, 5-48. Titration of UCSF compound 9 control (from 10 mM, then 1:2) pin-transferred to column 2. Column 1 is neutral (100% activity). Assay Steps: Six uL of reagents were dispensed to 1536-well Greiner black clear bottom plates. Compounds and controls (23 nL) were transferred via Kalypsys PinTool. The plates were incubated for 15 min at room temperature, and then 2 uL of 800 uM solution of nitrocefin was added to start the reaction. The plates were immediately transferred to and read every 20 seconds for 4 min on ViewLux (Perkin-Elmer) High-throughput CCD imager using 480 nm absorbance protocol. During dispense, reagent bottles were kept submerged into 4 deg C water bath. Keywords: NIH Roadmap, MLSCN, MLI, MLSMR, qHTS, NCGC, AmpC Beta-Lactamase, Aggregation
Potency is read from the fitted curve at half-maximal effect.

Row | SMILES | Potency
1 | Cc1ccc(C)c(N2CCN(CCCNC(=O)Nc3ccc(Cl)cc3)CC2)c1 | inactive
2 | Cc1ccc(C)c(NC(=O)C2CCCN(S(=O)(=O)c3cn(C)cn3)C2)c1 (stereo not drawn) | inactive
3 | COc1ccc2c(c1)c(N1CCCC1=O)c(C(=O)Nc1ccccc1C(F)(F)F)n2C | inactive
4 | O=C(CCS(=O)(=O)c1ccccc1)N(Cc1cccnc1)c1nc2c(F)cccc2s1 | inactive
5 | COc1ccc(-c2cc(C(F)(F)F)n3nc(-c4ccccc4)cc3n2)cc1OC | inactive
6 | Cn1c(=O)sc2cc(NS(=O)(=O)c3ccc(C(C)(C)C)cc3)ccc21 | inactive
7 | O=C1OC(NC(=O)c2ccccc2)C(N2CCOCC2)=C1Cl (stereo not drawn) | inactive
8 | O=C(c1cccs1)c1cn(CCOc2ccc(Cl)cc2)c2ccccc12 | inactive
9 | CSc1nc(=O)c2c(n1C)NC(=O)CC2c1ccccc1OC(C)C (stereo not drawn) | inactive
10 | CCOc1ccc(CNC(=O)Cn2cc3c(n2)-c2c(oc(C(=O)N4CCCC4)c2C)CC3)cc1 | inactive
11 | COc1ccc(-c2nc3sc(CCNC(=O)C(C)(C)C)c(C)n3n2)cc1 | inactive
12 | COc1ccc(Cl)cc1S(=O)(=O)N1CCC(c2ccncc2)CC1 | inactive
13 | CCOc1ccc(-c2cc3nc(C4CCN(C(=O)OC(C)(C)C)CC4)c(C(=O)Nc4ccc(C(=O)OC)cc4)cn3n2)cc1 | inactive
14 | Cc1ccc(CNS(=O)(=O)c2ccc(-c3cc(C(F)(F)F)on3)s2)cc1 | inactive
15 | CCOC(=O)c1ccc(NC(=O)CSc2nc3c([nH]c4ccccc43)c(=O)n2C)cc1 | inactive
16 | COC(=O)CN1C(=O)CSc2ccc(S(=O)(=O)Nc3cc(C)ccc3C)cc21 | inactive
17 | CCn1c(CN2CCC(C)CC2)nc2cc(NC(=O)c3ccccc3[N+](=O)[O-])ccc21 | inactive
18 | Cc1cccc(N2CCN(C(=O)c3oc(=O)c4ccccc4c3-c3ccccc3)CC2)c1C | inactive
19 | Nc1ccc(Nc2cc(O)c3ncccc3c2)cc1 | inactive
20 | CC1CCCN(c2cc3c(cc2F)c(=O)c(S(=O)(=O)c2cccc(Cl)c2)cn3Cc2ccccc2)C1 (stereo not drawn) | inactive
21 | CCOC(=O)c1ccc(NC(=O)CCS(=O)(=O)c2ccc(C)cc2)cc1 | inactive
22 | CCCCN1CC(c2nc3ccccc3n2CCCCOc2ccc(C)cc2C)CC1=O (stereo not drawn) | inactive
23 | CCOC(=O)c1ccc(NC(=O)C2CCN(S(=O)(=O)c3ccc4c(c3)CCCC(=O)N4)CC2)cc1 | inactive
24 | COc1ccc(N2CCN(C(=O)C3CCCN(C(=O)c4cc5sccc5n4C)C3)CC2)cc1 (stereo not drawn) | inactive
25 | Cc1ccc(-n2c3nc(=O)[nH]c(=O)c-3cc3c(Cl)cccc32)cc1 | inactive
26 | COc1ccc(Cn2ccnc2SCC(=O)Nc2ccc3c(c2)OCO3)cc1 | inactive
27 | Cc1ccc(NC2=C(Cl)C(=O)OC2OC(=O)c2ccccc2C)cc1 (stereo not drawn) | 6.31 µM (active)
28 | CCOc1ccc(C(NC(=O)c2cc(OC)c(OC)c(OC)c2)c2cc(Cl)c3cccnc3c2O)cc1 (stereo not drawn) | inactive

From PubChem BioAssay AID485294 (National Center for Advancing Translational Sciences (NCATS), 2010)
